# In PubChem BioAssay (NCATS):
# Results filed as inconclusive are left out. A call without a number means that no potency is given here. Active and inactive are the calls of the source. Calls follow the shape of the dose curve; as a rule, active = well fitted inhibition curve with a large enough effect; inconclusive = small, poorly fitted or top-dose-only effect; inactive = no such curve, though single readings can be large or run the other way.
# Target: N-terminal Xaa-Pro-Lys N-methyltransferase 1 (Homo sapiens) (UniProt Q9BV86)
# Experiment: qHTS Assay for Inhibitors of N-terminal methyltransferase 1 (NTMT1): LOPAC validation of the NTMT1 SAHH-coupled ThioGlo3 Assay (AID 1347143);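 also: SAH from peptide methylation measured as thiol fluorescence via SAHH coupling and ThioGlo3; nearly all actives have a fitted effect of over 70% in size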
# Settings: recombinant NTMT1, SAHH-coupled ThioGlo3 fluorescence; series mostly up to 114 µM
# Source text: Assay Submitter (PI): Rong Huang Ph.D, Purdue University, West Lafayette, IN 47907 The N-terminal methytransferase 1 is the first methyltransferase that methylates protein alpha-N-amines and plays an important role in regulating cell mitosis, chromatin interactions and DNA repair. It is observed to be over-expressed in various cancer patient tissues like malignant melanoma and colorectal cancer tissues. Knockdown of NTMT1 in cancer cells causes cell mitotic defects and enhances sensitivity to DNA damaging chemotherapeutics. […] These critical cellular processes in which NTMT1 is implicated, coupled with emerging links to cellular dysfunction, strengthen the inference that NTMT1 is a compelling novel anticancer target. Progress have been made in understanding the molecular properties of NTMT1 and the biological consequences of protein alpha-N-terminal methylation, but there are no specific small molecule probes available for NTMT1 to fully characterize its MTase activity. To address this unmet need, a panel of assay is created and established to enable quantitative high-throughput screening (qHTS) for novel, potent, and selective small molecule NTMT1 inhibitors. Two orthogonal qHTS that use different reagents (ThioGlo vs. MTaseGlo) are developed for primary robotic screening against the NCATS chemical library of more than 400,000 small molecules. Identified inhibitors are reacquired, validated, and further characterized. […] A pilot screen against the LOPAC library of 1280 compounds is carried out to assess performance of the optimized qHTS in 1536-well plate format. Early Translation Branch (ETB) National Center for Advancing Translational Sciences (NCATS) National Institute of Health (NIH)
# Materials: NTMT1 enzyme, substrate SPKRIA, control peptide RCC1-6 is provided by the Huang laboratory. ThioGlo3 Assay: In brief, 125nM NTMT1 enzyme was dispensed into a 1536-well assay plate with Aurora Discovery BioRAPTR Flying Reagent Dispenser (FRD, Beckton-Dickenson). Compounds (at various concentration) or 1uM RCC1-6 (SPKRIA) control were transferred to the assay plate using the Kalypsys 1536-pintool apparatus. After 1 min of room temperature incubation, 1uL of substrate (100uM SAM, 10uM SAHH, 15uM ThioGlo3) was added to the wells bringing the final assay volume to 4uL. Initial (background) fluorescence readout (EX: 340nm, EM: 450nm) was then detected using the PerkinElmer ViewLux microplate imager and a final fluorescence readout was taken after 30 min of room temperature incubation. The data was normalized to the background fluorescence.
# Potency is read from the fitted curve at half-maximal effect.
# Chain of N-terminal Xaa-Pro-Lys N-methyltransferase 1 (Homo sapiens) (Q9BV86 whole entry, looked up): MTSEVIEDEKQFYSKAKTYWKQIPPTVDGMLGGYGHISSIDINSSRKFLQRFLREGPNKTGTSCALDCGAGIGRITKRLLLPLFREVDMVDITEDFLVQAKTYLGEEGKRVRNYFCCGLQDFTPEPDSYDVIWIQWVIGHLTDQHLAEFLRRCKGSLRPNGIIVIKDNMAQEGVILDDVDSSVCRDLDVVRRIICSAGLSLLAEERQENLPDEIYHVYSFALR
row,Compound,Potency
1,NC(=O)C(=O)O,inactive
2,Cn1c(=O)c(-c2c(Cl)cccc2Cl)cc2cnc(Nc3ccc(N4CCOCC4)cc3)nc21,56.2 µM (active)
3,CCCN(CC1CC1)c1nc(C)nc(Nc2c(Cl)cc(Cl)cc2Cl)c1Cl,inactive
4,O=S(=O)(c1cccc2c(I)cccc12)N1CCCNCC1,39.8 µM (active)
5,NO,inactive
6,CCCCCCCCCCCCCCCC(=O)OC(CC(=O)O)C[N+](C)(C)C (stereo not given),inactive
7,NCCSSCCN,inactive
8,CN1CCc2cccc3c2C1Cc1ccc(O)c(O)c1-3 (stereo not given),20 µM (active)
9,CNC(=O)[C@H]1O[C@@H](n2cnc3c(NCc4cccc(I)c4)ncnc32)[C@H](O)C1O (stereo not given in full),inactive
10,O=C(c1cc(O)c(O)c([N+](=O)[O-])c1)c1ccccc1F,56.2 µM (active)
11,OCC1O[C@H]([S-])C(O)[C@@H](O)[C@@H]1O.[Au+] (stereo not given in full),inactive
12,OCC1O[C@H](O)C(Cl)C(O)C1O (stereo not given in full),inactive
13,COc1ccccc1CNCCCCCCNCCCCCCCCNCCCCCCNCc1ccccc1OC,35.5 µM (active)
14,Oc1cc2c(cc1O)CN(C(=S)NCCc1ccc(Cl)cc1)CCC2,20 µM (active)
15,CN1CC(=O)N/C1=N/C(=O)Nc1cccc(Cl)c1,inactive
16,CC(=O)SCC[N+](C)(C)C,inactive
17,CC(C)NCC(O)COc1cccc2ccccc12 (stereo not given),inactive
18,CC(C)NC[C@H](O)COc1cccc2[nH]ccc12,inactive
19,Oc1ccccc1O,44.7 µM (active)
20,O=C1C(SCCO)=C(SCCO)C(=O)c2ccccc21,inactive

row,Compound,Potency
1,Nc1nc2ccc(Cl)cc2n2c(-c3ccccc3)nnc12,inactive
2,O=C(O)c1cc(=O)c2c(Cl)cc(Cl)cc2[nH]1,inactive
3,CN(C)C(N)=NCCC[C@H](N)C(=O)O,inactive
4,NCCCCC(=O)O,inactive
5,OC[C@H]1O[C@@H](n2cnc3c(NC4CCCC4)ncnc32)[C@H](O)C1O (stereo not given in full),inactive
6,C=CC(N)CCC(=O)O (stereo not given),inactive
7,O=C(NOCC1CC1)c1cc(Br)c(F)c(F)c1Nc1ccc(I)cc1Cl,inactive
8,Nc1ncnc2c1ncn2[C@@H]1O[C@H](CO)C(O)[C@H]1O (stereo not given in full),2.24 µM (active)
9,N=c1ccn2c(n1)O[C@H]1C(O)[C@@H](CO)O[C@H]12 (stereo not given in full),inactive
10,O=Nc1ccc2oc(=O)ccc2c1,4.47 µM (active)
11,CC(C)Cc1ccc([C@H](C)C(=O)O)cc1,inactive
12,NCCCS(=O)(=O)O,inactive
13,NC[C@H]1O[C@@H](n2cnc3c(N)ncnc32)[C@H](O)[C@@H]1O,inactive
14,Oc1ccc(C2CNCc3sccc32)cc1O (stereo not given),35.5 µM (active)
15,S=C(S)OC1CC2CC1C1CCCC21 (stereo not given),inactive
16,CCNc1nc2c(ncn2[C@H]2C[C@H](O)[C@@H](CO)O2)c(=O)[nH]1,inactive
17,C=C[C@H]1CN2CC[C@@H]1C[C@@H]2[C@@H](O)c1ccnc2ccc(OC)cc12,56.2 µM (active)
18,O=C1NC(=O)c2c1c(-c1ccccc1)cc1[nH]c3ccc(O)cc3c21,50.1 µM (active)
19,COC(=O)c1c(C)[nH]c(C)c1C(=O)c1ccccc1Cc1ccccc1,inactive
20,Nc1nc(Cl)nc2c1ncn2[C@@H]1O[C@H](CO)C(O)[C@H]1O (stereo not given in full),inactive
